In PubChem BioAssay (NCI):
The panel holds about 83,000 compounds, 20% with a hit somewhere; the sample as a whole holds those more often.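 Cell lines were cultured in 96-well plates, exposed to a single compound concentration, and assessed for percent growth 48 hours later.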 Calls of active or inactive are those of the source. The calls were made as follows: active = growth percent below 10; inactive = the rest.

Key:
Test in all cases: NCI-60 one-dose screen, 48 h (100 = growth as untreated, 0 = no growth, -100 = all killed)
Details in all cases: 10 µM
786-0 renal = system: 786-0 renal
MALME-3M melanoma = system: MALME-3M melanoma
RXF 393 renal = system: RXF 393 renal
UACC-257 melanoma = system: UACC-257 melanoma
SK-MEL-2 melanoma = system: SK-MEL-2 melanoma
SN12C renal = system: SN12C renal
TK-10 renal = system: TK-10 renal
ACHN renal = system: ACHN renal
A498 renal = system: A498 renal
RPMI-8226 leukemia = system: RPMI-8226 leukemia
OVCAR-8 ovarian = system: OVCAR-8 ovarian
OVCAR-4 ovarian = system: OVCAR-4 ovarian
SK-OV-3 ovarian = system: SK-OV-3 ovarian
IGROV1 ovarian = system: IGROV1 ovarian
OVCAR-3 ovarian = system: OVCAR-3 ovarian
NCI/ADR-RES ovarian = system: NCI/ADR-RES ovarian
T-47D breast = system: T-47D breast
BT-549 breast = system: BT-549 breast
MDA-MB-435 melanoma = system: MDA-MB-435 melanoma
MCF7 breast = system: MCF7 breast

Measured: growth

O=C(/C=C/c1ccc(Br)cc1)c1nc2ccccc2n1Cc1ccc(Br)cc1
inactive: TK-10 renal 23.8% | A498 renal 82.7% | OVCAR-4 ovarian 35.5% | SK-OV-3 ovarian 79.1%
active: 786-0 renal -81.3% | MALME-3M melanoma -42.9% | RXF 393 renal -82% | UACC-257 melanoma -4.85% | SK-MEL-2 melanoma 2.53% | SN12C renal 8.28% | ACHN renal -38.2% | RPMI-8226 leukemia -9.14% | OVCAR-8 ovarian -18% | IGROV1 ovarian -18% | OVCAR-3 ovarian -46.9% | NCI/ADR-RES ovarian -38.2% | T-47D breast 1.99% | BT-549 breast -66.2% | MDA-MB-435 melanoma -38.5% | MCF7 breast 3.68%

COC(=O)c1ccc(-n2cc(CCCN(CCNc3ccnc4cc(Cl)ccc34)C(=O)CCC(=O)O[C@@H]3O[C@@H]4OC5(C)CC[C@H]6[C@H](C)CC[C@@H]([C@H]3C)[C@@]46OO5)nn2)cc1
active: MALME-3M melanoma -61.5% | MCF7 breast -49.6%
inactive: 786-0 renal 52.4% | RXF 393 renal 34.2% | UACC-257 melanoma 35% | SK-MEL-2 melanoma 29.4% | SN12C renal 44% | TK-10 renal 60.5% | ACHN renal 36.3% | A498 renal 100% | RPMI-8226 leukemia 19.7% | OVCAR-8 ovarian 20.9% | OVCAR-4 ovarian 46.2% | SK-OV-3 ovarian 85.6% | IGROV1 ovarian 40.4% | OVCAR-3 ovarian 43.4% | NCI/ADR-RES ovarian 11.4% | T-47D breast 37.6% | BT-549 breast 43.2% | MDA-MB-435 melanoma 22.2%

O=C(NC([Se])=NC1CCCCC1)c1ccccc1
active: SK-MEL-2 melanoma -2.88% | SK-OV-3 ovarian 5.33%
inactive: 786-0 renal 39.4% | MALME-3M melanoma 94.4% | RXF 393 renal 20.5% | UACC-257 melanoma 30.8% | SN12C renal 39.6% | TK-10 renal 28.8% | ACHN renal 34.5% | A498 renal 73.3% | RPMI-8226 leukemia 56.2% | OVCAR-8 ovarian 40.9% | OVCAR-4 ovarian 75.7% | IGROV1 ovarian 13.6% | OVCAR-3 ovarian 48.4% | NCI/ADR-RES ovarian 23.3% | T-47D breast 46% | BT-549 breast 75.8% | MDA-MB-435 melanoma 42.4% | MCF7 breast 29.8%

C[C@H]1[C@H](OC(=O)CCC(=O)Nc2cnccn2)O[C@@H]2OC3(C)CC[C@H]4[C@H](C)CC[C@@H]1[C@@]24OO3
inactive: 786-0 renal 53.6% | MALME-3M melanoma 27.5% | RXF 393 renal 49% | UACC-257 melanoma 56.1% | SK-MEL-2 melanoma 31.2% | SN12C renal 45.3% | TK-10 renal 42.2% | ACHN renal 25.4% | A498 renal 101% | RPMI-8226 leukemia 21.5% | OVCAR-8 ovarian 20.7% | OVCAR-4 ovarian 44.1% | SK-OV-3 ovarian 77.4% | IGROV1 ovarian 25.7% | OVCAR-3 ovarian 34.6% | NCI/ADR-RES ovarian 19.1% | T-47D breast 22.1% | BT-549 breast 24% | MDA-MB-435 melanoma 16.1% | MCF7 breast 24.4%

C=CCN=C([Se])NC(=O)c1ccc2c(c1)OCO2
inactive: 786-0 renal 85.8% | MALME-3M melanoma 110% | RXF 393 renal 128% | UACC-257 melanoma 102% | SK-MEL-2 melanoma 143% | SN12C renal 81.5% | TK-10 renal 120% | ACHN renal 111% | A498 renal 82.5% | RPMI-8226 leukemia 105% | OVCAR-8 ovarian 61.1% | OVCAR-4 ovarian 108% | SK-OV-3 ovarian 45.1% | IGROV1 ovarian 75.6% | OVCAR-3 ovarian 112% | NCI/ADR-RES ovarian 60.3% | T-47D breast 96.6% | BT-549 breast 104% | MDA-MB-435 melanoma 96.6% | MCF7 breast 102%

C=CC[Se]C(=O)c1ccc(C(=O)[Se]CC=C)s1
active: 786-0 renal -96.3% | MALME-3M melanoma -47.7% | RXF 393 renal -93.6% | UACC-257 melanoma -78.4% | SK-MEL-2 melanoma -65.6% | SN12C renal -55.8% | TK-10 renal -80% | ACHN renal -45.6% | A498 renal -5.42% | RPMI-8226 leukemia -26.8% | OVCAR-8 ovarian -80.5% | OVCAR-4 ovarian -67.6% | SK-OV-3 ovarian -95.2% | IGROV1 ovarian -78.9% | OVCAR-3 ovarian -92.9% | NCI/ADR-RES ovarian -23.1% | T-47D breast -40.4% | BT-549 breast -92.3% | MDA-MB-435 melanoma -82.8% | MCF7 breast -55.4%

N#C[Se]CC(=O)Nc1cccc(C(F)(F)F)c1
active: 786-0 renal -54% | MALME-3M melanoma -95.3% | RXF 393 renal -40.9% | UACC-257 melanoma -33.3% | SK-MEL-2 melanoma -31.1% | SN12C renal -78.1% | TK-10 renal -79.8% | ACHN renal -38% | A498 renal -69.6% | OVCAR-8 ovarian -49.9% | IGROV1 ovarian -64.5% | OVCAR-3 ovarian -13.7% | NCI/ADR-RES ovarian -60.8% | BT-549 breast -90.2% | MDA-MB-435 melanoma -18.1% | MCF7 breast 6%
inactive: RPMI-8226 leukemia 10.2% | OVCAR-4 ovarian 36.8% | SK-OV-3 ovarian 14% | T-47D breast 51%
